# Results as given in publication PMC5540273 (PLoS ONE, 2017).
# Test system: T1, ASK2
# T1 construct: gene MAP3K6
# Settings: concentration: 1 μM, replicates: in singlicate; n = 1
# 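Further: KINOMEscan kinase panel screen.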
row,Compound,%Inh [%]
1,Fc1cccc(COc2ccc(Nc3ncnc4cc[nH]c34)cc2Cl)c1,0
2,COc1cc2ncnc(Nc3ccc(OCc4ccccc4Br)c(Cl)c3)c2cc1OC.Cl [GI261590],0
3,CCn1c(-c2ccncc2)nc2cnccc21 [SB-735216],20
4,FC(F)(F)c1ccc(-c2nn3ncccc3c2-c2ccnc(Nc3cccc(C(F)(F)F)c3)n2)cc1 [GW828205],0
5,CNc1nccc(-c2c(-c3ccc(F)cc3)ncn2C2CCN(C)CC2)n1 [SB-222903],0
6,Cl.c1ccc(Cn2ncc3cc(Nc4ncnc5ccccc45)ccc32)cc1 [GW273749],1
7,Cc1ccc(NC(=O)c2cccc(C#N)c2)cc1-c1ccc(C(=O)Nc2ccncc2)cc1 [GSK1398463],8
8,COC(=O)c1c(-c2ccccc2)c2cc(Cl)ccc2c(=O)n1Cc1ccc(S(C)(=O)=O)cc1,6
9,COc1ccc(Nc2nccc(N3CCC(NC(=O)Nc4ccc5c(c4)OCO5)C3)n2)cc1 (stereo not shown) [GSK1379745],5
10,COc1ccc(Nc2nccc(N3CCC(NC(=O)c4cccc(NC(C)=O)c4)C3)n2)cc1 (stereo not shown) [GSK1379732],1
11,Cl.Cn1ccc(-c2cccc(Nc3ccnc4cc(-c5nccs5)ccc34)c2)n1 [GW525701],0
12,c1ccc(-c2ccc3c(-c4ccnc(Nc5ccc6c(c5)OCCO6)n4)cnn3n2)cc1 [GW818941],0
13,O=C(c1ccc(-c2cc(-c3c[nH]nc3-c3ccccn3)ccn2)cc1)N1CCCC1 [GW792479],0
14,Cc1ccc(C)c(NC(=O)NCCNc2ccnc(Nc3ccc(F)cc3)n2)c1 [GSK1379878],0
15,Cn1ccc2ncnc(Nc3ccc(Oc4cccc(Cl)c4)c(Cl)c3)c21,11
16,CCC(CC)(CC)n1cnc2c(N)ncnc21 [SKF-97620],26
17,COc1ccc(NC(=O)c2ccc(-c3cc(-c4nnc(C)o4)ccc3C)cc2)cc1 [GW595885],15
18,CN1CCC(n2cnc(-c3ccc(F)cc3)c2-c2ccnc(NC3CCNCC3)n2)CC1 [SB-229482],0

row,Compound,%Inh [%]
1,Cn1ccc2ncnc(Oc3ccc(NC(=O)Nc4cccnc4)c(Cl)c3)c21,0
2,CC(=O)Nc1n[nH]c2ncc(-c3ccccc3)cc12 [SB-548492],23
3,CS(=O)(=O)CCNCc1nc(-c2ccc3ncnc(Nc4ccc(OCc5cccc(F)c5)c(Cl)c4)c3c2)cs1.Cl [GW583340],0
4,O=C(Nc1ccccc1F)NC1CCN(c2ccnc(Nc3ccc(F)cc3)n2)C1 (stereo not shown) [GSK1379722],16
5,Cc1cccc(-c2nc(Nc3ccc4[nH]nnc4c3)c3ccccc3n2)n1 [GW867587],0
6,Clc1cccc(-c2nc(Nc3ccncc3)c3ccccc3n2)c1 [GW873004],0
7,CCCc1ccc(S(=O)(=O)NC2CCN(c3ccnc(Nc4ccc(OC)cc4)n3)C2)cc1 (stereo not shown) [GSK1379737],0
8,CCc1nc(-c2cccc(N(C)S(=O)(=O)c3ccccc3)c2)c(-c2ccnc(Nc3ccc(N4CCN(C(C)=O)CC4)nc3)n2)s1 [GSK1645895],0
9,Nc1n[nH]c2nnc(-c3ccccc3)cc12 [SB-517389],0
10,O=C(Nc1n[nH]c2nc(-c3ccco3)c(Br)cc12)c1ccc(CN2CCCC2)cc1.O=C(O)[C@H](O)[C@@H](O)C(=O)O [SB-742352],0
11,CC(C)(C)OC(=O)NC1CCCN(c2cc(-c3ccc4c(N)n[nH]c4c3)nc(N)n2)C1 (stereo not shown) [GSK2286096],0
12,FC(F)(F)c1cc(Nc2nccc(-c3c(-c4ccc(Cl)cc4)nn4ncccc34)n2)ccc1Cl [GW829351],0
13,O=C(Nc1ccccc1)Nc1ccc(Oc2ccc3nccn3n2)cc1,0
14,COc1ccc(-c2oc3ncnc(N)c3c2-c2ccc(OC)cc2)cc1 [SB-589132],7
15,OCCOCCn1ccc2ncnc(Nc3ccc(Oc4cccc(Cl)c4)c(Cl)c3)c21,0
16,CNc1nccc(-c2c(-c3ccc(F)cc3)ncn2CCCN2CCOCC2)n1 [SB-222516],12
17,NC(=O)c1sc(-n2cnc3ccccc32)cc1OCc1ccccc1F [GSK1024306],0

# Test system: AURKA
# Settings: concentration: 1 μM, replicates: in singlicate; n = 1
row,Compound,%Inh [%]
1,Fc1cccc(COc2ccc(Nc3ncnc4cc[nH]c34)cc2Cl)c1,16
2,COc1cc2ncnc(Nc3ccc(OCc4ccccc4Br)c(Cl)c3)c2cc1OC.Cl [GI261590],1
3,CCn1c(-c2ccncc2)nc2cnccc21 [SB-735216],7
4,FC(F)(F)c1ccc(-c2nn3ncccc3c2-c2ccnc(Nc3cccc(C(F)(F)F)c3)n2)cc1 [GW828205],0
5,CNc1nccc(-c2c(-c3ccc(F)cc3)ncn2C2CCN(C)CC2)n1 [SB-222903],6
6,Cl.c1ccc(Cn2ncc3cc(Nc4ncnc5ccccc45)ccc32)cc1 [GW273749],10
7,Cc1ccc(NC(=O)c2cccc(C#N)c2)cc1-c1ccc(C(=O)Nc2ccncc2)cc1 [GSK1398463],7
8,COC(=O)c1c(-c2ccccc2)c2cc(Cl)ccc2c(=O)n1Cc1ccc(S(C)(=O)=O)cc1,4
9,COc1ccc(Nc2nccc(N3CCC(NC(=O)Nc4ccc5c(c4)OCO5)C3)n2)cc1 (stereo not shown) [GSK1379745],6
10,COc1ccc(Nc2nccc(N3CCC(NC(=O)c4cccc(NC(C)=O)c4)C3)n2)cc1 (stereo not shown) [GSK1379732],16
11,Cl.Cn1ccc(-c2cccc(Nc3ccnc4cc(-c5nccs5)ccc34)c2)n1 [GW525701],0
12,c1ccc(-c2ccc3c(-c4ccnc(Nc5ccc6c(c5)OCCO6)n4)cnn3n2)cc1 [GW818941],0
13,O=C(c1ccc(-c2cc(-c3c[nH]nc3-c3ccccn3)ccn2)cc1)N1CCCC1 [GW792479],0
14,Cc1ccc(C)c(NC(=O)NCCNc2ccnc(Nc3ccc(F)cc3)n2)c1 [GSK1379878],7
15,Cn1ccc2ncnc(Nc3ccc(Oc4cccc(Cl)c4)c(Cl)c3)c21,0
16,CCC(CC)(CC)n1cnc2c(N)ncnc21 [SKF-97620],28
17,COc1ccc(NC(=O)c2ccc(-c3cc(-c4nnc(C)o4)ccc3C)cc2)cc1 [GW595885],0
18,CN1CCC(n2cnc(-c3ccc(F)cc3)c2-c2ccnc(NC3CCNCC3)n2)CC1 [SB-229482],34

row,Compound,%Inh [%]
1,Cn1ccc2ncnc(Oc3ccc(NC(=O)Nc4cccnc4)c(Cl)c3)c21,18
2,CC(=O)Nc1n[nH]c2ncc(-c3ccccc3)cc12 [SB-548492],16
3,CS(=O)(=O)CCNCc1nc(-c2ccc3ncnc(Nc4ccc(OCc5cccc(F)c5)c(Cl)c4)c3c2)cs1.Cl [GW583340],5
4,O=C(Nc1ccccc1F)NC1CCN(c2ccnc(Nc3ccc(F)cc3)n2)C1 (stereo not shown) [GSK1379722],0
5,Cc1cccc(-c2nc(Nc3ccc4[nH]nnc4c3)c3ccccc3n2)n1 [GW867587],0
6,Clc1cccc(-c2nc(Nc3ccncc3)c3ccccc3n2)c1 [GW873004],0
7,CCCc1ccc(S(=O)(=O)NC2CCN(c3ccnc(Nc4ccc(OC)cc4)n3)C2)cc1 (stereo not shown) [GSK1379737],0
8,CCc1nc(-c2cccc(N(C)S(=O)(=O)c3ccccc3)c2)c(-c2ccnc(Nc3ccc(N4CCN(C(C)=O)CC4)nc3)n2)s1 [GSK1645895],19
9,Nc1n[nH]c2nnc(-c3ccccc3)cc12 [SB-517389],13
10,O=C(Nc1n[nH]c2nc(-c3ccco3)c(Br)cc12)c1ccc(CN2CCCC2)cc1.O=C(O)[C@H](O)[C@@H](O)C(=O)O [SB-742352],0
11,CC(C)(C)OC(=O)NC1CCCN(c2cc(-c3ccc4c(N)n[nH]c4c3)nc(N)n2)C1 (stereo not shown) [GSK2286096],52
12,FC(F)(F)c1cc(Nc2nccc(-c3c(-c4ccc(Cl)cc4)nn4ncccc34)n2)ccc1Cl [GW829351],5
13,O=C(Nc1ccccc1)Nc1ccc(Oc2ccc3nccn3n2)cc1,0
14,COc1ccc(-c2oc3ncnc(N)c3c2-c2ccc(OC)cc2)cc1 [SB-589132],0
15,OCCOCCn1ccc2ncnc(Nc3ccc(Oc4cccc(Cl)c4)c(Cl)c3)c21,0
16,CNc1nccc(-c2c(-c3ccc(F)cc3)ncn2CCCN2CCOCC2)n1 [SB-222516],0
17,NC(=O)c1sc(-n2cnc3ccccc32)cc1OCc1ccccc1F [GSK1024306],0
